According to the supplement of paper PMC10849652:
The full data set covers some 7,900 targets. This sample favours those with a hit. About 0.6% of all pairs of compound and target were hits.

Assays:
Assay in all cases: log2 fold change, soluble protein after heating vs DMSO (PISA); higher = thermal stabilisation; K562 cells, 10 uM, 30 min; active = over 0.2 and 3.5 SD of the protein, either way, in both replicates (recomputed)
erlotinib = compound: C#Cc1cccc(Nc2ncnc3cc(OCCOC)c(OCCOC)cc23)c1 [erlotinib]
Outline: (§1)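 Values are thermal stability changes relative to control samples and are taken from duplicates. They are stated as log2 fold changes. Before quantification by TMTpro 16plex LC-MS/MS with equalised channel sums, K562 cells at 2×10^6 cells/mL were treated with 10 μM compound for 30 min, heated in aliquots for 3 min across 48°C-58°C, pooled, extracted in PBS with 0.5% NP-40 at 4°C, and centrifuged at 21,000xg for 90 min to give the soluble supernatant.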

[1] = compound: C/C(=N\NC(=O)C1=CC(=CC=C1)S(=O)(=O)N2CCOCC2)/C3=C(C=CC(=C3)Cl)O
Outline: as §1

[2] = compound: C1=CC(=C(C=C1Cl)C2=NC3=NC=CN=C3C(=N2)NC4=CC=NC=C4)F
Outline: as §1

[3] = compound: C1=CC(=CC=C1C2=NC3=C(N2)C=C(C=C3)C(=O)N)OC4=CC=C(C=C4)Cl
Outline: as §1

[4] = compound: C1=CC2=C(C=CC(=C2)/C=C\3/C(=O)NC(=NCC4=CC=CS4)S3)N=C1
Outline: as §1

[5] = compound: C1=CC2=NC=CN=C2C=C1/C=C/3\C(=O)NC(=O)S3
Outline: as §1

[6] = compound: C1=CC=C(C=C1)C2=NC(=C(N2)C3=CC=NC=C3)C4=CC(=C(C=C4)Cl)O
Outline: as §1

[7] = compound: C1=CC=C2C(=C1)C3=NNC4=CC=CC(=C43)C2=O
Outline: as §1

[8] = compound: C1CCN(C1)C(=O)NC2=CC=CC(=C2)NC3=NC=C(C(=N3)NCCC4=CN=CN4)Br
Outline: as §1

[9] = compound: C1CN(CCC1(CC2=CC=C(C=C2)Cl)N)C3=NC=NC4=C3C=CN4
Outline: as §1

IRAK-1-4 Inhibitor I = compound: C1COCCN1CCN2C3=CC=CC=C3N=C2NC(=O)C4=CC(=CC=C4)[N+](=O)[O-] [IRAK-1-4 Inhibitor I]
Outline: as §1

ibrutinib = compound: C=CC(=O)N1CCC[C@@H](n2nc(-c3ccc(Oc4ccccc4)cc3)c3c(N)ncnc32)C1 [ibrutinib]
Outline: as §1

[10] = compound: CC(=O)c1cnc2ccc(-c3cc(Cl)c(O)c(Cl)c3)nc2c1N[C@H]1CC[C@H](CN(C)C)CC1
Outline: as §1

ralimetinib = compound: CC(C)(C)Cn1c(N)nc2ccc(-c3[nH]c(C(C)(C)C)nc3-c3ccc(F)cc3)nc21 [ralimetinib]
Outline: as §1

[11] = compound: CC(C)(O)CC(=O)NCCn1ccc2ncnc(Nc3ccc(Oc4cccc(C(F)(F)F)c4)c(Cl)c3)c21
Outline: as §1

[12] = compound: CC(C)C1=C2N=C(C=C(N2N=C1)NCC3=CC=CC=C3)NCCCCCCN
Outline: as §1

[13] = compound: CC(C)C[C@@H](C=O)NC(=O)[C@H](CC(C)C)NC(=O)[C@H](CC(C)C)NC(=O)OCc1ccccc1
Outline: as §1

pinometostat = compound: CC(C)N(C[C@H]1O[C@@H](n2cnc3c(N)ncnc32)[C@H](O)[C@@H]1O)[C@H]1C[C@@H](CCc2nc3cc(C(C)(C)C)ccc3[nH]2)C1 [pinometostat]
Outline: as §1

[14] = compound: CC1=C(C(CC(=O)N1)C2=CC=C(C=C2)C(F)(F)F)C(=O)NC3=C(C=C4C(=C3)C=NN4)F
Outline: as §1

[15] = compound: CC1=C(C2=C(C=C1)C(=O)C3=CC=CC=C3N2CCCN)C
Outline: as §1

Measured: log2 fold change

RPS4X (UniProt P62701)
inactive: erlotinib -0.177 | [1] -0.092 | [2] -0.37 | [3] 0.054 | [4] -0.042 | [5] -0.033 | [6] -0.043 | [7] 0.043 | [8] 0.076 | [9] -0.221 | IRAK-1-4 Inhibitor I -0.129 | ibrutinib 0.025 | [10] 0.126 | ralimetinib 0.106 | [11] 0.003 | [12] -0.025 | [13] 0.074 | pinometostat 0.273 | [14] 0.048
active: [15] -0.679

SEH1L isoform 1 (UniProt Q96EE3)
Chain of UniProt Q96EE3 (Q96EE3 whole entry, looked up): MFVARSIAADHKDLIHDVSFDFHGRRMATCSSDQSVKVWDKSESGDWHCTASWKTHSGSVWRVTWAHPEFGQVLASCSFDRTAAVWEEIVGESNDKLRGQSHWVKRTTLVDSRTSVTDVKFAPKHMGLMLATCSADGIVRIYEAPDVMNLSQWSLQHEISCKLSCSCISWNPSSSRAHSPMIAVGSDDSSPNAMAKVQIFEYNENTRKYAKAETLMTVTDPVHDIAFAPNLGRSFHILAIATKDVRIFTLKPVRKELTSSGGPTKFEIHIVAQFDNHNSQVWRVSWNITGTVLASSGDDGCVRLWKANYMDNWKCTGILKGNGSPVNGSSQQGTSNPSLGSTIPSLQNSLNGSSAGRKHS
inactive: erlotinib 0.018 | [1] 0.073 | [2] 0.012 | [3] 0.043 | [4] 0.049 | [5] 0.064 | [6] 0 | [7] -0.06 | [8] -0.02 | [9] 0.035 | IRAK-1-4 Inhibitor I 0.028 | ibrutinib -0.021 | [10] -0.056 | ralimetinib -0.014 | [11] 0.03 | [12] -0.019 | [13] -0.026 | pinometostat 0.011 | [14] 0.039 | [15] 0

RRP36 (UniProt Q96EU6)
Chain of UniProt Q96EU6 (Q96EU6 whole entry, looked up): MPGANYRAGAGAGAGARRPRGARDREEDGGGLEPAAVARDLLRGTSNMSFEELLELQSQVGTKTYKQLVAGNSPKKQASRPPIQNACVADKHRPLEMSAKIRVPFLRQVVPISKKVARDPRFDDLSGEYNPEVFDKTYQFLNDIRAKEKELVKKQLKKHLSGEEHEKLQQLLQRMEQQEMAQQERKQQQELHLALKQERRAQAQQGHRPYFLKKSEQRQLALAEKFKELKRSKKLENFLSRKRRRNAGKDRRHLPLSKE
active: [15] -0.785
inactive: erlotinib -0.192 | [1] -0.147 | [2] -0.586 | [3] -0.005 | [4] -0.133 | [5] -0.06 | [6] 0.019 | [7] 0.012 | [8] 0.045 | [9] -0.146 | ibrutinib 0.045 | [10] 0.122 | ralimetinib 0.083 | [11] 0 | [12] 0.044 | [13] 0.042 | [14] 0.021

RBM12 (UniProt Q9NTZ6)
inactive: erlotinib 0.092 | [1] 0.187 | [2] 0.123 | [3] -0.022 | [4] 0.117 | [5] -0.003 | [6] -0.008 | [7] 0.011 | [8] -0.046 | [9] 0.006 | IRAK-1-4 Inhibitor I -0.042 | ibrutinib -0.018 | [10] -0.135 | ralimetinib -0.037 | [11] -0.145 | [12] -0.237 | [13] 0.009 | pinometostat -0.043 | [14] 0.012 | [15] -0.007

RRAGB (UniProt Q5VZM2)
inactive: erlotinib -0.028 | [1] 0.047 | [2] 0.004 | [3] 0.023 | [4] -0.13 | [5] 0 | [6] 0.021 | [7] 0.082 | [8] -0.048 | [9] 0.037 | IRAK-1-4 Inhibitor I 0.034 | ibrutinib 0.029 | [10] 0.08 | ralimetinib 0.002 | [11] -0.012 | [12] -0.162 | [13] 0.011 | pinometostat 0.039 | [14] -0.016 | [15] 0.026

RAP2C (UniProt Q9Y3L5)
inactive: erlotinib 0.021 | [1] 0.119 | [2] 0.205 | [3] 0.01 | [4] -0.097 | [5] 0.026 | [6] 0.026 | [7] 0.167 | [8] -0.008 | [9] 0.034 | ibrutinib 0.016 | [10] -0.032 | ralimetinib 0.021 | [11] -0.107 | [12] 0.148 | [13] 0.048 | [14] -0.104 | [15] 0.11

RPP14 (UniProt O95059)
Chain of UniProt O95059 (O95059 whole entry, looked up): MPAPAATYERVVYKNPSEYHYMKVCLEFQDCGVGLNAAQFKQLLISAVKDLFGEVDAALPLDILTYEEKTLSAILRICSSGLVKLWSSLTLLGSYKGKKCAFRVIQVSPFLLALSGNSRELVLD
inactive: erlotinib -0.047 | [1] 0.09 | [2] -0.077 | [3] 0.059 | [4] -0.046 | [5] -0.023 | [6] 0.012 | [7] -0.022 | [8] -0.017 | [9] 0.021 | IRAK-1-4 Inhibitor I -0.035 | ibrutinib 0.073 | [10] -0.021 | ralimetinib 0.009 | [11] 0.051 | [12] -0.021 | [13] 0 | pinometostat 0.021 | [14] 0.041 | [15] -0.04

RFC3 (UniProt P40938)
inactive: erlotinib -0.04 | [1] 0.108 | [2] 0.033 | [3] 0.005 | [4] 0.066 | [5] 0.007 | [6] 0.046 | [7] 0.046 | [8] -0.06 | [9] 0.054 | IRAK-1-4 Inhibitor I 0.003 | ibrutinib 0.025 | [10] -0.101 | ralimetinib 0.021 | [11] -0.087 | [12] -0.012 | [13] -0.047 | pinometostat -0.057 | [14] 0 | [15] 0.09

RUNX1 isoform 8 (UniProt Q01196)
Chain of UniProt Q01196 (Q01196 whole entry, looked up): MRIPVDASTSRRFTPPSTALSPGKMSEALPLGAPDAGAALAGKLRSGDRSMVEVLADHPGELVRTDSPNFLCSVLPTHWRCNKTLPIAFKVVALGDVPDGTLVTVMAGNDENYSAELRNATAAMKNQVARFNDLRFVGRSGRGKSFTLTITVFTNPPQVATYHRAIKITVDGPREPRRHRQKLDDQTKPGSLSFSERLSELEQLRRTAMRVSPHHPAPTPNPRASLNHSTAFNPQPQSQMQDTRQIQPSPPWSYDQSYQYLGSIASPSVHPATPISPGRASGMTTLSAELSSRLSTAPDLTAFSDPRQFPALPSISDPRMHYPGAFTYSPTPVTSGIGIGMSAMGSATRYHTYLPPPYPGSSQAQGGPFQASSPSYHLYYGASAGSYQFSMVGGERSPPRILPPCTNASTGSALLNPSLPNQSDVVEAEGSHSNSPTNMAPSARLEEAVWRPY
inactive: erlotinib 0.122 | [1] 0.081 | [2] -0.03 | [3] 0.048 | [4] -0.001 | [5] 0.032 | [6] 0.131 | [7] -0.033 | IRAK-1-4 Inhibitor I -0.102 | ibrutinib 0.058 | [10] -0.207 | ralimetinib -0.043 | [11] -0.138 | [12] -0.184 | [13] 0.082 | pinometostat 0.069 | [14] 0.076

SENP6 (UniProt Q9GZR1)
Chain of UniProt Q9GZR1 (Q9GZR1 whole entry, looked up): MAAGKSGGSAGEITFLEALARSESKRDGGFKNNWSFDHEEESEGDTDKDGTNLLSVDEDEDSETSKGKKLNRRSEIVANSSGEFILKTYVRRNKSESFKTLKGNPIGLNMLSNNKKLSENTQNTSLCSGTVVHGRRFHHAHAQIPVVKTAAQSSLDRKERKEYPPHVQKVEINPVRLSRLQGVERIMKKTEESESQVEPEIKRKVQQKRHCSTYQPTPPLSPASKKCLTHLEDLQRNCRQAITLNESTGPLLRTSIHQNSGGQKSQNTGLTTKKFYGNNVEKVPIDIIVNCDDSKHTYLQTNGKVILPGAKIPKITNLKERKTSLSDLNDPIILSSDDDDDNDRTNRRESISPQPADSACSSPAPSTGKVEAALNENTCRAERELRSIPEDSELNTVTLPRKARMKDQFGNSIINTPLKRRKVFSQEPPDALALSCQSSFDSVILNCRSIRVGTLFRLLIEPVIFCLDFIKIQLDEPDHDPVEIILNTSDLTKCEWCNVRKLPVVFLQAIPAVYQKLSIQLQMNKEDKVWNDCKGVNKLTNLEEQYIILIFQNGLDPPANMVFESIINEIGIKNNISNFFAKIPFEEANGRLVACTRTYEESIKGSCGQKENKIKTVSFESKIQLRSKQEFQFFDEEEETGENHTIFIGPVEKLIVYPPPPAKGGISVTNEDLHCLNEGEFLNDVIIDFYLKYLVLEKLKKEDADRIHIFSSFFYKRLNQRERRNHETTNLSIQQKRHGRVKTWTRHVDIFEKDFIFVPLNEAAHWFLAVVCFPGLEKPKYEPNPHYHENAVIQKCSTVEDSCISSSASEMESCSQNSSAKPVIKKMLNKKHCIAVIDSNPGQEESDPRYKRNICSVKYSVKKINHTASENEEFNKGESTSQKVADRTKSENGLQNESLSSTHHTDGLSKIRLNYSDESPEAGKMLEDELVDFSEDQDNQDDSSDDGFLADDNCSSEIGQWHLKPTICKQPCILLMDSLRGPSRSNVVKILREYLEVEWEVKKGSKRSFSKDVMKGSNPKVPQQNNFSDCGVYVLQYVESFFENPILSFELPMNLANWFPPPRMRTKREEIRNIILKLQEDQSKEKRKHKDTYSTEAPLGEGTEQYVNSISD
inactive: erlotinib 0.028 | [1] 0.033 | [3] -0.049 | [4] -0.029 | [5] 0.08 | [6] -0.011 | [7] -0.078 | [8] -0.061 | [9] 0.049 | IRAK-1-4 Inhibitor I 0.005 | ibrutinib -0.018 | [10] -0.063 | ralimetinib -0.031 | [11] -0.058 | [12] 0.094 | [13] 0.043 | pinometostat 0.004 | [14] -0.028 | [15] 0.057
active: [2] 0.237

SACM1L (UniProt Q9NTJ5)
active: [12] -0.262
inactive: erlotinib 0.005 | [1] 0.1 | [2] 0.109 | [3] -0.061 | [4] 0.039 | [5] -0.007 | [6] 0.077 | [7] 0.009 | [8] 0.001 | [9] 0.068 | IRAK-1-4 Inhibitor I 0.008 | ibrutinib -0.031 | [10] -0.022 | ralimetinib 0.064 | [11] -0.007 | [13] -0.01 | pinometostat -0.042 | [14] -0.035 | [15] 0.029

RNF2 (UniProt Q99496)
inactive: erlotinib -0.014 | [1] 0.116 | [2] -0.013 | [3] -0.231 | [4] -0.057 | [5] -0.004 | [7] -0.053 | [8] -0.103 | [9] -0.006 | IRAK-1-4 Inhibitor I -0.024 | ibrutinib 0.086 | [10] 0.001 | [11] -0.065 | [12] 0.091 | pinometostat 0.066 | [14] 0.04 | [15] -0.058

RPS15 (UniProt P62841)
active: [15] -0.574
inactive: erlotinib -0.173 | [1] -0.259 | [2] -0.208 | [3] 0.016 | [4] 0.028 | [5] -0.092 | [6] 0.036 | [7] -0.131 | [8] 0.188 | [9] -0.138 | IRAK-1-4 Inhibitor I -0.114 | ibrutinib 0.11 | [10] -0.042 | ralimetinib 0.076 | [11] 0.103 | [12] -0.043 | [13] 0.11 | pinometostat 0.088 | [14] 0.071

RAF1 isoform 2 (UniProt P04049)
Chain of UniProt P04049 (P04049 whole entry, looked up): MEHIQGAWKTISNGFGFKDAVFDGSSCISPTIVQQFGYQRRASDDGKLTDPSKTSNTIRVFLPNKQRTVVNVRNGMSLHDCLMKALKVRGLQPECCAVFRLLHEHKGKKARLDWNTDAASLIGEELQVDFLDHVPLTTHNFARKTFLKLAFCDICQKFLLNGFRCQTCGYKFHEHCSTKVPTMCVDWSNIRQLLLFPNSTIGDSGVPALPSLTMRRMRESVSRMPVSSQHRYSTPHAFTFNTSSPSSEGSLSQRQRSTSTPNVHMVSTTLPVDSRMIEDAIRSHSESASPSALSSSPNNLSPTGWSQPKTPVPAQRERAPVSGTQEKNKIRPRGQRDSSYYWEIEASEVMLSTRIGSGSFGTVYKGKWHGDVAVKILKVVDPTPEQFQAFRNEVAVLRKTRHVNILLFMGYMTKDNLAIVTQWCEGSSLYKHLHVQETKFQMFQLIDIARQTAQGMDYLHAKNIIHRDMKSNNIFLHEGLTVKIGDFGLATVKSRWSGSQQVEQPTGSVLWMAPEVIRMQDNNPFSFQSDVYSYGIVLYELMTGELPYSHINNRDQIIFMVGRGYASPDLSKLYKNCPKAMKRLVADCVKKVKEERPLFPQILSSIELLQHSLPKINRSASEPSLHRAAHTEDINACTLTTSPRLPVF
active: [6] 0.513
inactive: erlotinib -0.048 | [1] 0.08 | [2] -0.129 | [3] 0.04 | [4] 0.197 | [5] 0.02 | [7] 0.01 | [8] -0.121 | [9] 0.022 | IRAK-1-4 Inhibitor I -0.038 | ibrutinib -0.058 | [10] -0.263 | ralimetinib -0.054 | [11] -0.072 | [12] -0.12 | [13] 0.066 | pinometostat 0.29 | [15] 0.09

RABGAP1L isoform 5 (UniProt Q5R372)
inactive: erlotinib 0.114 | [1] 0.043 | [2] -0.076 | [3] 0.089 | [4] -0.007 | [5] 0.045 | [7] -0.097 | [8] 0.023 | [9] 0.016 | IRAK-1-4 Inhibitor I 0.04 | ibrutinib -0.031 | [10] -0.025 | [11] -0.057 | [12] -0.125 | pinometostat -0.17 | [14] -0.297 | [15] -0.271

RBM26 isoform 2 (UniProt Q5T8P6)
Chain of UniProt Q5T8P6 (Q5T8P6 whole entry, looked up): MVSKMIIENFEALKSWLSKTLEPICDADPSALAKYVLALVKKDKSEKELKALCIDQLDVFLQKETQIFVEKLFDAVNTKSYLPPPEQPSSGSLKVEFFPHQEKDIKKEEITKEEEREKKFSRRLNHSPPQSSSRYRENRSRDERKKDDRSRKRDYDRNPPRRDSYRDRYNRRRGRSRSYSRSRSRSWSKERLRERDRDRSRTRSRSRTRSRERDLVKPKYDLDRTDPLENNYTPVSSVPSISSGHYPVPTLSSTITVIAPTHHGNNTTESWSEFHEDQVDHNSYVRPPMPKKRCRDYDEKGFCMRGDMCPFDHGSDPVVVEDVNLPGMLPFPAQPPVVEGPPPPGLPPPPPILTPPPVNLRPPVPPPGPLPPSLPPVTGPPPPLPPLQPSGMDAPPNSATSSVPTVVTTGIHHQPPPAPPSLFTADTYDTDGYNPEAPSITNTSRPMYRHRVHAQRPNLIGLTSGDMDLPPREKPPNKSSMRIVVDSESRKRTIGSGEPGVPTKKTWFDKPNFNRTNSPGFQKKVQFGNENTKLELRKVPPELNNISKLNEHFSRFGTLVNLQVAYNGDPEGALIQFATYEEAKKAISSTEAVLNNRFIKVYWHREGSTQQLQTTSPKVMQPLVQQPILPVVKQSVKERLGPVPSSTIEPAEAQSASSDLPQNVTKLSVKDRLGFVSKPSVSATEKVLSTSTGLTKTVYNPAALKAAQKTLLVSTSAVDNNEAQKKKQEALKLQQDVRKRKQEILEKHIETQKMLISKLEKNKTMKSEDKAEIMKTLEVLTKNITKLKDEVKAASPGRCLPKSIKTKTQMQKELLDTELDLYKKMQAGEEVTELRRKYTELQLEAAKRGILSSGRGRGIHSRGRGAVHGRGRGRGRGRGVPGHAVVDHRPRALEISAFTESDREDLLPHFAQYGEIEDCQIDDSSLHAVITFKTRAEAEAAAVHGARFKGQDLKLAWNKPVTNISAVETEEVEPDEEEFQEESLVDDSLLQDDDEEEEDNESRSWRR
inactive: erlotinib 0.174 | [1] 0.216 | [2] 0.25 | [3] -0.004 | [4] -0.018 | [5] 0 | [6] 0.113 | [7] 0.002 | [8] -0.027 | [9] 0.012 | IRAK-1-4 Inhibitor I -0.086 | ibrutinib 0.032 | [10] -0.179 | ralimetinib -0.021 | [11] -0.16 | [12] -0.295 | [13] 0.024 | pinometostat -0.022 | [14] 0.014 | [15] 0.06

RAB8B (UniProt Q92930)
Chain of UniProt Q92930 (Q92930 whole entry, looked up): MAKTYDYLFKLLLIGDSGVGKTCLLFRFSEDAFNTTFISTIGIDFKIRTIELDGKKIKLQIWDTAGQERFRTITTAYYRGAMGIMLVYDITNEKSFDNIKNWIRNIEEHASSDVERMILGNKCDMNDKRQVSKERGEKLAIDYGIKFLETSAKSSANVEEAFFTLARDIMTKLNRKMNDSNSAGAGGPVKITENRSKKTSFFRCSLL
active: [2] 0.332
inactive: erlotinib 0.258 | [1] 0.085 | [3] 0.028 | [4] -0.02 | [5] 0.145 | [6] 0.029 | [7] 0.012 | [8] 0.027 | [9] -0.043 | IRAK-1-4 Inhibitor I 0.028 | ibrutinib -0.009 | [10] 0 | ralimetinib -0.001 | [11] -0.047 | [12] -0.002 | [13] 0.046 | pinometostat -0.091 | [14] 0.019 | [15] 0.004
